The whole screen tested about 5,500 compounds, of which about 2,000 (36%) were called active. Another 18% or so got no clear call; they are omitted. Cut-off read from the data, not from the text of the source: active = normalized growth mostly below about 0.91 (no sharp cut-off); inconclusive = no clear call, values can overlap the other calls; inactive = mostly above about 0.92. Some of the results follow.
Test: chemical genetic growth profiling, strain panel (AID 1159580);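 note: tested at 20 µM; growth read once vehicle control cultures reached saturation at 30 °C; 1 = growth at the plate median or of vehicle wells; lower values mean less growth of the strain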
Conditions: S. cerevisiae deletion strains, growth OD

Measured: normalized growth

N#CCC(=O)Nc1ccccn1
inactive: locus YAL013W, strain DEP1, stronger effect = lower value 1.02 | locus YBR229C, strain ROT2, stronger effect = lower value 0.964 | locus YDL101C, strain DUN1, stronger effect = lower value 1.04 | locus YDR150W, strain NUM1, stronger effect = lower value 1.01 | locus YEL061C, strain CIN8, stronger effect = lower value 1.01 | locus YGR078C, strain PAC10, stronger effect = lower value 1.02 | locus YHR030C, strain SLT2, stronger effect = lower value 1.24 | locus YHR087W, strain rtc3, stronger effect = lower value 0.986 | locus YJR043C, strain POL32, stronger effect = lower value 1.01 | locus YJR075W, strain HOC1, stronger effect = lower value 1 | locus YKL190W, strain CNB1, stronger effect = lower value 1 | locus YLR039C, strain RIC1, stronger effect = lower value 1.01 | locus YLR058C, strain SHM2 (second series), stronger effect = lower value 0.995 | locus YLR085C, strain ARP6, stronger effect = lower value 1.06 | locus YLR262C, strain YPT6, stronger effect = lower value 0.989 | locus YML094W, strain GIM5, stronger effect = lower value 1.02 | locus YMR219W, strain ESC1, stronger effect = lower value 0.992 | locus YMR263W, strain SAP30, stronger effect = lower value 1.01 | locus YNL153C, strain GIM3, stronger effect = lower value 1.04 | locus YNL298W, strain CLA4 (second series), stronger effect = lower value 1.06 | locus YNL322C, strain KRE1, stronger effect = lower value 1.01 | locus YNR030W, strain Alg12, stronger effect = lower value 1.07 | locus YOL006C, strain TOP1, stronger effect = lower value 1.07 | locus YPL055C, strain LGE1, stronger effect = lower value 1.04 | locus YPL241C, strain CIN2, stronger effect = lower value 1.04 | locus YPR135W, strain CTF4, stronger effect = lower value 1.2

Reference: PubChem BioAssay AID1159580 (chemical genetic matrix, 2015)
